Measurements published in PMC7819943, “Rice protein-binding microarrays: a tool to detect cis-acting elements near promoter regions in rice”.
In all, about 39,000 sequences were measured (“fluorescence intensity (a.u.)”: median about 4,300, highest 2% from about 39,000 on). The list comes from a sample in which the highest values are over-represented; it also holds similar and randomly drawn sequences.

Target: T1, OsSMF1 (Oryza sativa, UniProt Q6ZLB0 1-436)
T1 sequence: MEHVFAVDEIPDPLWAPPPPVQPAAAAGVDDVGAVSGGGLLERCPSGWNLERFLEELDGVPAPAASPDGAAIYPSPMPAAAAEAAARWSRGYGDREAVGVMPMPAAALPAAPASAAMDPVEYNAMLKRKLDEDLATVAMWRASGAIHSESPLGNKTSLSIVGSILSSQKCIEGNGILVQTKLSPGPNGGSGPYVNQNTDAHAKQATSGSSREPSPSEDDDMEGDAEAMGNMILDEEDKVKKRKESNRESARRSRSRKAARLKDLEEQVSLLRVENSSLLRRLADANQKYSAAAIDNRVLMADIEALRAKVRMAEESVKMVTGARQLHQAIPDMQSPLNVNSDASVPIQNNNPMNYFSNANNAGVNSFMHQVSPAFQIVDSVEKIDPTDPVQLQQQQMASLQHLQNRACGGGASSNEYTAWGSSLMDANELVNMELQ
Experiment: protein-binding microarray (RPBM); PBS, 2% BSA, 51.3 ng/ul salmon testes DNA, 50 uM zinc acetate, 200 nM TF, 25 C, 1 h; high values mean tight binding
Conditions: protein: recombinant; tags: N-terminal polyhistidine and DsRed monomer fusion (pET32a); chain copies: 2; label: CyDye5-dUTP incorporated in the synthesized complementary strand; 3' TTTTT single-stranded linker to array surface; dsDNA, one strand shown
Summary of the method: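 Polyhistidine-tagged DsRed fusions of transcription factors, joined at the N-terminus, were expressed in E. coli BL21-CodonPlus and isolated on Ni–NTA. They were incubated at 200 nM for 1 h at 25 °C on a custom Agilent array, double-stranded and BSA-blocked, in PBS with 2% BSA, salmon testes DNA and 50 µM zinc acetate. The binding signal is per-feature fluorescence intensity (arbitrary units) read on an Axon 4000B scanner after washing.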

First: CACAGGCAGGCCTGCAACATGCGTCACGCAGACTTTGATGCGGAGTCACCTAGTGCAG
Second: AGCTAGAACGCACAGACTTTAGGCTTTAGGTACGATGATGCGGAGTCACCTAGTGCAG
The binding signal of the first is lower: 4140 fluorescence intensity (a.u.) for the first, 43300 fluorescence intensity (a.u.) for the second.

First: CACTAGCTTGTTATATTTACGTGGCACACTTTGATGAGTACGGAGTCACCTAGTGCAG
Second: AAAGCAACAGCAGCCCAGCACACCACAGCACAGCGCCGCTCGGAGTCACCTAGTGCAG
The binding signal of the first is higher: 11500 fluorescence intensity (a.u.) for the first, 3180 fluorescence intensity (a.u.) for the second.

First: CATCATCATCTCTTCTCCTCTCTCTCTCTCTTTCCTTTTCCGGAGTCACCTAGTGCAG
Second: TCTCCCCTCTCCTTCCTCCTCTCCTTTCCCCTCCTCTCTTCGGAGTCACCTAGTGCAG
The binding signal of the first is lower: 8580 fluorescence intensity (a.u.) for the first, 17100 fluorescence intensity (a.u.) for the second.

First: CTCCTCTCCTCCCTCCTCGACTTCTCCGCTTTCTCCGCCTCGGAGTCACCTAGTGCAG
Second: CTTCACTAAGGTCATCGTCGTGCCTTCCTCGTCCTCCTCCCGGAGTCACCTAGTGCAG
The binding signal of the first is lower: 3230 fluorescence intensity (a.u.) for the first, 43800 fluorescence intensity (a.u.) for the second.

Going from “TCCTCCTCGTCGTCATCTCCAACTCCCTCCCGCTCCCTTCCGGAGTCACCTAGTGCAG” to “TCCTGTCCTTCTTTCTCTTCAAGTCCTTCCTCTTCACTCCCGGAGTCACCTAGTGCAG”, the binding signal rises from 5660 fluorescence intensity (a.u.) to 65500 fluorescence intensity (a.u.).

Going from “TTCCTGACTTCCTCCTCCCTTTCTTCTCTCGCCGCCGAGACGGAGTCACCTAGTGCAG” to “CTCCTCTTCCCTTCCCTTCTCTCTTTTCTTTTCTCTCACACGGAGTCACCTAGTGCAG”, the binding signal falls from 41400 fluorescence intensity (a.u.) to 28600 fluorescence intensity (a.u.).

Compared with “TCCTCCATCGCCGCCTTCACCGAGTCACCGCCCGTCATCCCGGAGTCACCTAGTGCAG”, “GACCAAACCTCCAATTAACAAGGTAGTTTAACACACATCACGGAGTCACCTAGTGCAG” is higher in binding signal: 3380 fluorescence intensity (a.u.) for the first, 16100 fluorescence intensity (a.u.) for the second.

Going from “TACAAGTATAAAACTTTAGATACGTGGGATTAACACGTCACGGAGTCACCTAGTGCAG” to “CCTCGGGGAGGGCGTGGCAAGCGGCACGCGTGGCGGGGAGCGGAGTCACCTAGTGCAG”, the binding signal falls from 6470 fluorescence intensity (a.u.) to 5890 fluorescence intensity (a.u.).

First: CCCCAGAAAGTCCCCATATTTCTAGGAACTTCCGTTCTAGCGGAGTCACCTAGTGCAG
Second: GCTCATAGAGCTACACACTGATGACAAGACATAAGGGAAGCGGAGTCACCTAGTGCAG
The binding signal of the first is higher: 13900 fluorescence intensity (a.u.) for the first, 4350 fluorescence intensity (a.u.) for the second.

Compared with “ACCTCCGGCCCACGGACGCGACGCGCTTACACACATGGCCCGGAGTCACCTAGTGCAG”, “TGGATTACTCATAATGATTATGTCATATAGGTGATGTTGCCGGAGTCACCTAGTGCAG” is lower in binding signal: 3580 fluorescence intensity (a.u.) for the first, 3440 fluorescence intensity (a.u.) for the second.

First: ATATAGCATGTCAAGATATTTGGGTGATATGTACTATGTACGGAGTCACCTAGTGCAG
Second: GGATAAGCACCGACGATTTGGTGGTAGATCTATATGGGTACGGAGTCACCTAGTGCAG
The binding signal of the first is lower: 4580 fluorescence intensity (a.u.) for the first, 48000 fluorescence intensity (a.u.) for the second.

Going from “TGATACGATGACGTTTGGGTGGTTGGATATATATCATGATCGGAGTCACCTAGTGCAG” to “ATGATTTATTATGTTCTGCCCTTCTTTGTTGTGACAAAGTCGGAGTCACCTAGTGCAG”, the binding signal falls from 5350 fluorescence intensity (a.u.) to 3900 fluorescence intensity (a.u.).

Compared with “TGCTTTCCTCCCTTTATTACTACATCATGCGCCTTCGTGACGGAGTCACCTAGTGCAG”, “AGCTGGCGGCTGGCGGGTGGTGGTGGTGGCTGGCGGCGGGCGGAGTCACCTAGTGCAG” is higher in binding signal: 3370 fluorescence intensity (a.u.) for the first, 4500 fluorescence intensity (a.u.) for the second.

Going from “GAAGAATCGGCCCAACGACCAAGAGGGAGTCAAAATAGACCGGAGTCACCTAGTGCAG” to “CAGTGCCGACTGCCGAGGCAGAGAGGCAGACAAAGTGACACGGAGTCACCTAGTGCAG”, the binding signal rises from 22600 fluorescence intensity (a.u.) to 54900 fluorescence intensity (a.u.).

First: ACATCCGAGAGACTAGGCCGACAAATCACCACCGACACGTCGGAGTCACCTAGTGCAG
Second: CCCACCTGTGACTCAGCGAGCCGACTGCCACGTCAGACAACGGAGTCACCTAGTGCAG
The binding signal of the first is lower: 5890 fluorescence intensity (a.u.) for the first, 34400 fluorescence intensity (a.u.) for the second.

First: GTAGAAAGCAGGGATAAAGTATTGGTGGAGATGTCACGCCCGGAGTCACCTAGTGCAG
Second: ATCCACGAGGGCAAGCAAGCAAGCAAGCTCCACCTCTCTGCGGAGTCACCTAGTGCAG
The binding signal of the first is higher: 3560 fluorescence intensity (a.u.) for the first, 3220 fluorescence intensity (a.u.) for the second.

Compared with “GTCAAAGTTATAAAAGTTTGACCTCAACTTTGTCCAAAACCGGAGTCACCTAGTGCAG”, “CTTAAAGCAGTTTGACTTTGACCAAAGTCAAAACGTCTTACGGAGTCACCTAGTGCAG” is higher in binding signal: 24200 fluorescence intensity (a.u.) for the first, 40600 fluorescence intensity (a.u.) for the second.

First: TTAAATTTGAAACAGTTTGACTTTGACCAGTCAAAGTCTTCGGAGTCACCTAGTGCAG
Second: CTGGGCAAAATCTCTCCCATACATACACTACAGCGGCGAACGGAGTCACCTAGTGCAG
The binding signal of the first is higher: 8060 fluorescence intensity (a.u.) for the first, 3290 fluorescence intensity (a.u.) for the second.

Going from “GGGCGTTGCGGCCGTCACACGTGGTATGGGAGGGCGCCGCCGGAGTCACCTAGTGCAG” to “TAGTAGTACTATGTAACCGGTACAGTCACCAAAACAGGGTCGGAGTCACCTAGTGCAG”, the binding signal falls from 5820 fluorescence intensity (a.u.) to 5260 fluorescence intensity (a.u.).

First: CAGTTGACAAATGACAACCGGCACGTTTGCAACATGCAAGCGGAGTCACCTAGTGCAG
Second: GTTTATACCTATAAAGTTTCTATATTAAAAGTTTACGTGTCGGAGTCACCTAGTGCAG
The binding signal of the first is lower: 3220 fluorescence intensity (a.u.) for the first, 3490 fluorescence intensity (a.u.) for the second.

Compared with “TTTGCCTACTCATCACCACATGTATAAAGTGTAAACTTTACGGAGTCACCTAGTGCAG”, “CAGTTCTTAAACTTGTAAAGTTGTGTCATATACCACATTACGGAGTCACCTAGTGCAG” is higher in binding signal: 5240 fluorescence intensity (a.u.) for the first, 39600 fluorescence intensity (a.u.) for the second.

Compared with “CCAAAATTAGCTTCGGTCGGTACAAACACCAGAATTCAGCCGGAGTCACCTAGTGCAG”, “CGGAATGTCTCCGCGGAAGATGCCCAAGGAATCGCCTGGCCGGAGTCACCTAGTGCAG” is higher in binding signal: 3220 fluorescence intensity (a.u.) for the first, 39500 fluorescence intensity (a.u.) for the second.

Compared with “GTCTCCGATGCCCCGATGCCGCCGCGTCGCTGGCCTGATTCGGAGTCACCTAGTGCAG”, “CACCGCCCCATCGATCTCCGCCCGGCCGCCACCAATCTCGCGGAGTCACCTAGTGCAG” is lower in binding signal: 3390 fluorescence intensity (a.u.) for the first, 3310 fluorescence intensity (a.u.) for the second.

First: ATTAATAGCAGTGACGTCTTGCACATACTGTATGAGTCATCGGAGTCACCTAGTGCAG
Second: TTATCTCCTCATCCATTTTCATCCTCGTCTACATTCACTGCGGAGTCACCTAGTGCAG
The binding signal of the first is lower: 11000 fluorescence intensity (a.u.) for the first, 24600 fluorescence intensity (a.u.) for the second.

First: GAACATATCACATGCTCATATCAAAATTTATAATATTAAACGGAGTCACCTAGTGCAG
Second: CATGGATAGGATAATCGTAACAATTATCTAGACAGTGATGCGGAGTCACCTAGTGCAG
The binding signal of the first is higher: 35200 fluorescence intensity (a.u.) for the first, 3140 fluorescence intensity (a.u.) for the second.

First: ATAATATAAAACGGATGGATCACATGCTATGAACCTATGACGGAGTCACCTAGTGCAG
Second: ATTGGACGATAAAATATTGGACGGTGATTCACCTTTTAGACGGAGTCACCTAGTGCAG
The binding signal of the first is higher: 51200 fluorescence intensity (a.u.) for the first, 3170 fluorescence intensity (a.u.) for the second.

Going from “AATGTAATAAATTGTAGATGTCATTGCTATGCATGCATGACGGAGTCACCTAGTGCAG” to “TCTTTGGTGATGGATAATAACCCGATATAAACAATATAGACGGAGTCACCTAGTGCAG”, the binding signal rises from 3920 fluorescence intensity (a.u.) to 65000 fluorescence intensity (a.u.).
